High-throughput results deposited in PubChem by several laboratories.
Bfl-1 A1 inh: caspase 3/7 activation in MEF A1-2A-BIM cells, primary screen, A1 inhibitor project, cell-based, luminescence, HTS | caspase activation, % (test concentration not listed) | actives 0.066% (n = 330,000) | Caspase-Glo 3/7 luminescence, 3 h; percent of clofoctol response, vehicle zero;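 active = over half of replicate activation scores above 10%, or exactly half above 10 with the replicate mean above 10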
GRK2 inh: compounds blocking aptamer binding on GRK2 – biochemical, human GRK2, bead flow cytometry, HTS, primary screen; Beta-adrenergic receptor kinase 1 (Homo sapiens), P25098; FAM-aptamer displacement from GRK2; inhibition of aptamer binding, % at 10 µM; actives 0.59% (n = 330,000); AID 488847, 2010;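 active = inhibition of aptamer binding above 40%, roughly 3 SD of noise, on plates passing a quality check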;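 note: median bead fluorescence of bound FAM aptamer so fluorescent compounds give negative values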
NTR1 agonist: agonists of human NTR1, primary screen, imaging, U2OS cells, beta-arrestin-GFP, high content; Neurotensin receptor type 1 (Homo sapiens), P30989; activation, % at 20 µM; AID 493036, 2011; actives 0.17% (n = 330,000); NTR1-U2OS beta-arrestin-GFP spot imaging, agonist mode;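 active = activation at or above 40% of the spot to cytoplasm intensity ratio, with at least 20 cells analyzed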;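 note: 0% = DMSO without peptide and 100% = 100 nM NTR1 peptide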
VLA-4 inh: inhibition in human VLA-4 binding assay, primary screen, VLA-4 allosteric modulator project, MLPCN library, flow cytometry, VLA-4 expressing cells; Integrin alpha-4 (Homo sapiens), P13612; ligand binding flow cytometry; actives 0.2% (n = 330,000); inhibition, % (about 7 µM as worked out from the volumes in the protocol); in the data active = inhibition above about 50%
B2AR ag: beta2AR agonists driving receptor internalization, primary screen, cell-based, FAP fluorogen, flow cytometry; Am2.2-beta2AR cells; Beta-2 adrenergic receptor (Homo sapiens), P07550; actives 0.43% (n = 340,000); response, % (test concentration not listed);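 active = response above a set limit, near 3 SD of response in nonfluorescent compounds, cut at about 42% in these data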
Target sequence (P07550 whole entry, looked up): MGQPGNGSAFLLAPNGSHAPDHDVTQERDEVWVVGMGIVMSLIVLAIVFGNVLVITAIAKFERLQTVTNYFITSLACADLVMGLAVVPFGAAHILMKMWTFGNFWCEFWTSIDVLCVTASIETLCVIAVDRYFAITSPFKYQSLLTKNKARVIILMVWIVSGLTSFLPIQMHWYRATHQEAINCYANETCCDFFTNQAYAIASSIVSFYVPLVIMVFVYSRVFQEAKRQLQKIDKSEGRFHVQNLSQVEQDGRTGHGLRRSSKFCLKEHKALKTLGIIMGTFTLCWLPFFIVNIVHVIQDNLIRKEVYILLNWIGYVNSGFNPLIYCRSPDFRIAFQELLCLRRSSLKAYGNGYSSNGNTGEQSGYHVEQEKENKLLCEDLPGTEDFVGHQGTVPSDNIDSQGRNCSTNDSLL
NTR1 ag conf: NTR1 agonists, single-dose retest, confirmation, imaging, U2OS cells, beta-arrestin-GFP, single concentration. shares compounds with NTR1 agonist. NTR1-U2OS beta-arrestin-GFP translocation imaging. activation, % at 20 µM. actives 38% (n = 480);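 active = mean activation at 20 µM of at least 40%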;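 note: 0% = DMSO without peptide and 100% = 100 nM NTR1 peptide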
* hit, by the source's call; ? = inconclusive; nt = not tested or not shown. A selection: hits, their analogues and other compounds. The true share with any hit is near 1.3%.

SMILES | Bfl-1 A1 inh | GRK2 inh | NTR1 agonist | VLA-4 inh | B2AR ag | NTR1 ag conf
Cc1ccc(NC(=O)CCNC(=O)Cn2cnc3ccccc3c2=O)cc1F | 0 | 1 | -1 | -9 | 0 | nt
COc1ccc([C@H]2Oc3cc(O)cc(O)c3C(=O)C2[C@@H]2C(=O)c3c(O)cc(O)cc3O[C@@H]2c2ccc(OC)cc2)cc1 (stereo partly specified) | 0 | 6 | 50* | -15 | nt | 9
CC(C)c1cc(C(C)C)c(S(=O)(=O)N2CCNCC2)c(C(C)C)c1 | 0 | nt | 2 | 1 | 9 | nt
Cc1ccc(S(=O)(=O)N2CCOCC2)cc1C(=O)NC(=S)N1CC(C)OC(C)C1 (stereo unspecified) | 1 | 2 | 1 | 19 | -5 | nt
CC(C)(C)C1CCc2c(sc(NC(=O)CSc3ncn[nH]3)c2C#N)C1 (stereo unspecified) | 0 | 0 | 41* | 6 | -10 | 31
Cc1ccc(S(=O)(=O)Oc2ccc3c(c2)O/C(=C\c2cccnc2)C3=O)cc1 | 0 | 1 | 43* | 6 | 7 | 33
O=CC1=C(c2ccccc2)Oc2ccccc2O1 | 3 | 2 | 44* | 9 | 67* | 62*
N#CC1=C(N)NC(SCC(=O)O)=C(C#N)C12CCCC2 | 0 | 1 | -1 | 15 | 0 | nt
c1ccc(N2CCCCC2)c(Nc2nc3ccccc3n3cnnc23)c1 | 0 | 0 | 40* | 0 | -4 | 33
CCOC(=O)c1cc(S(=O)(=O)N(C)Cc2ccccc2)cn1C | 1 | 3 | 1 | 16 | -7 | nt
Cc1cc(C)n2nc(C(=O)Nc3cccc(S(=O)(=O)N4CCCC4)c3)nc2n1 | 1 | 0 | 0 | -6 | -7 | nt
CCn1c(SCc2ccc(Cl)cc2Cl)nc2nc3c(cc2c1=O)CCCC3 | 0 | 3 | 44* | -1 | -6 | 31
COc1ccc(-c2oc(=O)c3cc(OC)c(OC)cc3c2-c2ccc3c(c2)OCO3)cc1 | -7 | 0 | 4 | -21 | -4 | nt
COc1ccc(Cn2c(-c3ccc(C)cc3)nc3c(c(=O)c4ccccc4n3C)c2=O)cc1 | -1 | 0 | 41* | 33 | -1 | 23
Cc1ccc(NC(=O)c2nc[nH]c2C(=O)N[C@H](C)c2ccccc2)cc1 | -1 | 0 | 41* | 23 | 5 | 13
Cc1cc(C)n(-c2nc(Nc3ccccc3C)nc(-n3nc(C)cc3C)n2)n1 | 4 | 0 | 48* | -2 | nt | 71*
O=C(COCC(=O)Nc1cccc(C(F)(F)F)c1)Nc1cccc(C(F)(F)F)c1 | -1 | 1 | 47* | -4 | -2 | 12
COc1ccccc1C(=O)NC(=O)COC(=O)CCS(=O)(=O)c1ccc(C)cc1 | ? | 0 | 0 | 34 | 5 | nt
COc1ccc(Cn2c(SCc3ccc(C)cc3)nc3cc(OC)c(OC)cc3c2=N)cc1Cl | 3 | 0 | 54* | 27 | nt | 64*
C=C(CCO)C1=CCN(S(=O)C(C)(C)C)[C@H]1CCO (stereo partly specified) | nt | nt | nt | nt | -2 | nt
CCC(CO)Oc1cc(NCc2ccccc2)c2ncn(C(C)C)c2c1 (stereo unspecified) | -1 | 1 | 0 | 7 | -3 | nt
COc1ccc(NS(=O)(=O)c2cc(C(=O)NNC(=O)c3ccncc3)ccc2OC)c(OC)c1 | -1 | 0 | 4 | -1 | nt | nt
CN(C(=O)c1cccc(NC(=O)Cc2ccc(NC(=O)C3CCCN(C(=O)C4CCC4)C3)cc2)c1)C1CCC1 (stereo unspecified) | nt | nt | nt | nt | -6 | nt
COc1ccc(-c2n[nH]c(C)c2-c2cscn2)c(O)c1 | 0 | 1 | -1 | 1 | -3 | nt
CCOC(=O)c1ccc(NC(=O)c2nc[nH]c2C(=O)N[C@@H](C)C(=O)OC(C)(C)C)cc1 | ? | 0 | 43* | -14 | -1 | 40
SMILES | Bfl-1 A1 inh | GRK2 inh | NTR1 agonist | VLA-4 inh | B2AR ag | NTR1 ag conf
CC(CCc1ccccc1)NC(=O)COC(=O)c1ccc(S(C)(=O)=O)c([N+](=O)[O-])c1 (stereo unspecified) | 0 | 0 | 42* | 40 | 30 | 79*
CCOC(=O)c1c(C)[nH]c(C(=O)OCC(=O)Nc2sccc2C(N)=O)c1C | 0 | 1 | 44* | -2 | 25 | 41*
COc1ccc(-n2nc(C(=O)NCC(=O)NCCCN3CCN(C)CC3)c3ccccc3c2=O)cc1 | 0 | 4 | 0 | 24 | -8 | nt
O=[N+]([O-])c1ccc(CS(=O)c2ccccc2)cc1 (stereo unspecified) | nt | nt | nt | nt | -6 | nt
COc1ccc(CC(=O)Nc2ccc(OC(C)=O)cc2C(=O)O)cc1 | -1 | 2 | 0 | 11 | -3 | nt
Nc1ccc2nc(-c3cccc(-c4nc5ccc(N)cc5[nH]4)n3)[nH]c2c1 | 1 | 4 | 1 | -10 | 30 | nt
COc1cccc(/C=C/C(=O)c2cccc([N+](=O)[O-])c2)c1OC | -1 | 0 | 59* | 20 | 17 | 59*
O=C(Nc1nc(-c2nc3ccccc3s2)cs1)C1COc2ccccc2O1 (stereo unspecified) | 0 | 2 | 41* | 20 | 15 | -3
O=[N+]([O-])CC1(n2nc3ccccc3n2)CCCCC1 | 1 | 1 | -1 | 26 | 0 | nt
CC1CCCC(CC(N)=O)CC1 (stereo unspecified) | nt | nt | nt | nt | -3 | nt
C#CC[N+]1(CC#Cc2ccc(C)cc2)CCCCC1 | 0 | 0 | 1 | -3 | 1 | nt
CCSc1ccc2c(c1)N(CCCN1CCN(C)CC1)c1ccccc1S2 | 2 | 0 | 43* | 34 | 29 | 9
O=C(CN1CCN(Cc2cccc(F)c2)CC1)NCc1ccccc1 | -1 | 0 | 0 | 3 | 5 | nt
O=C1c2[nH]nc(-c3ccccc3O)c2C(c2cccc(Cl)c2)N1Cc1ccco1 (stereo unspecified) | 0 | 4 | 46* | 7 | 16 | 10
CC(=O)Nc1cccc(C(=O)/C=C/c2ccc(Br)cc2)c1 | 0 | 0 | 48* | 23 | 67* | 73*
COc1ccccc1CNC(=O)C1CCN(S(=O)(=O)c2ccc3c(c2)C(C)(C)C(=O)N3C)CC1 | 1 | 3 | 4 | 44 | 0 | nt
